Holding throughout (settings): mRNA level, 48 h; actives raise or lower the signal
Read-out in assay [1]: Broad substrate specificity ATP-binding cassette transporter ABCG2 (Homo sapiens) (UniProt Q9UNQ0)
The assay can be described thus: LTEA_HepaRG_ABCG2: Life Technologies and Expression Analysis (LTEA) Assay for ABC Transporter (ABCG2) using HepaRG (AID 2283465). The procedure, abridged:
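ABCG2 transcript was quantified by TaqMan qRT-PCR against three housekeeping genes in HepaRG cells. Cells were treated in duplicate for 48 h across an 8-point half-log series up to 100 uM, with 0.5% DMSO vehicle. Gain or loss versus DMSO was fit.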

Read-out in assay [2]: ATP-citrate lyase (ACLY), ACLY (gene 47)
Kind of assay: LTEA_HepaRG_ACLY: Life Technologies and Expression Analysis (LTEA) Assay for ATP-citrate lyase (ACLY) using HepaRG (AID 2283466). The procedure, abridged: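 ACLY mRNA quantified by qRT-PCR on Fluidigm arrays against three housekeeping genes, after 48 h chemical treatment of HepaRG cells (top concentration 100 uM, half-log steps, 0.5% DMSO vehicle). Up- or down-regulation fitted relative to DMSO.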

Read-out in assay [3]: Peroxisomal acyl-coenzyme A oxidase 1 (ACOX1) gene, ACOX1 (gene 51)
Kind of assay: LTEA_HepaRG_ACOX1: Life Technologies and Expression Analysis (LTEA) Assay for Peroxisomal acyl-coenzyme A oxidase 1 (ACOX1) gene using HepaRG (AID 2283467). Summed up:
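ACOX1 transcript levels were quantified by TaqMan qRT-PCR against three housekeeping genes after 48 h chemical exposure of differentiated human HepaRG cells. Exposure used eight half-log steps topping at 100 uM, 0.5% DMSO vehicle, in duplicate. Bidirectional curve fits were made relative to DMSO.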

Read-out in assay [4]: Alkaline Phosphatase, Placental (ALPP) gene, ALPP (gene 250)
Kind of assay: LTEA_HepaRG_ALPP: Life Technologies and Expression Analysis (LTEA) Assay for Alkaline Phosphatase, Placental (ALPP) gene using HepaRG (AID 2283468). Summed up: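 qRT-PCR readout of ALPP mRNA (Fluidigm TaqMan), normalized to ACTB/GAPDH/POLR2A, after 48 h chemical exposure of HepaRG cells; 8-point half-log series, top 100 uM, 0.5% DMSO vehicle. Bidirectional curve fit versus DMSO baseline.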

Read-out in assay [5]: Bcl-2 (BAD) gene, BAD (gene 572)
The assay can be described thus: LTEA_HepaRG_BAD: Life Technologies and Expression Analysis (LTEA) Assay for Bcl-2 (BAD) gene using HepaRG (AID 2283469). The procedure, abridged:
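Read-out: qRT-PCR of BAD mRNA, normalized to three housekeeping genes. Human HepaRG cultures got 48 h chemical exposure in 0.5% DMSO, duplicate eight-point half-log series topping at 100 uM. Gain or loss of signal fitted versus DMSO vehicle.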

Read-out in assay [6]: Bcl-2 (BAX) gene, BAX (gene 581)
The assay can be described thus: LTEA_HepaRG_BAX: Life Technologies and Expression Analysis (LTEA) Assay for Bcl-2 (BAX) gene using HepaRG (AID 2283470). The procedure, abridged:
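Cells were thawed, plated for 48 h, moved to serum-free induction medium and dosed for 48 h (highest concentration 100 uM, half-log steps, 0.5% DMSO). Total RNA was then analysed for BAX expression by qRT-PCR.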

Read-out in assay [7]: adenosine kinase (ADK) gene, ADK (gene 132)
Kind of assay: LTEA_HepaRG_ADK: Life Technologies and Expression Analysis (LTEA) Assay for adenosine kinase (ADK) gene using HepaRG (AID 2283471). The procedure, abridged:
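Read-out is ADK transcript level measured by qRT-PCR and normalised to three housekeeping genes. Cells are human HepaRG, dosed for 48 h at up to 100 uM in 0.5% DMSO. Gain or loss of signal is fitted against DMSO controls.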

Read-out in assay [8]: Alpha-fetoprotein (AFP) gene, AFP (gene 174)
The assay can be described thus: LTEA_HepaRG_AFP: Life Technologies and Expression Analysis (LTEA) Assay for Alpha-fetoprotein (AFP) gene using HepaRG (AID 2283472). The procedure, abridged: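 Chemicals were tested on differentiated HepaRG cells for 48 hours at eight concentrations up to 100 uM, with 0.5% DMSO as vehicle. AFP expression was then quantified by qRT-PCR and analyzed for gain or loss relative to DMSO.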

Read-out in a further assay: BCL2L11 (gene 10018)
The assay can be described thus: LTEA_HepaRG_BCL2L11: Life Technologies and Expression Analysis (LTEA) Assay for Bcl-2 (BCL2L11) gene using HepaRG (AID 2283473). Summed up: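 HepaRG, 48 h exposure, 8-pt half-log series from 100 uM in 0.5% DMSO, duplicates; qRT-PCR (Fluidigm TaqMan) for BCL2L11, housekeeping-normalized; bidirectional curve fit relative to DMSO baseline.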

Read-out in assay [9]: Apolipoprotein A-V (APOA5) gene, APOA5 (gene 116519)
The assay can be described thus: LTEA_HepaRG_APOA5: Life Technologies and Expression Analysis (LTEA) Assay for Apolipoprotein A-V (APOA5) gene using HepaRG (AID 2283474). Summed up: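 HepaRG, 48 h chemical exposure in serum-free induction medium, 8-pt half-log series (top 100 uM), 0.5% DMSO vehicle, duplicates. Readout: APOA5 mRNA by qRT-PCR, housekeeping-normalized; bidirectional fit vs DMSO baseline.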

Read-out in assay [10]: Apoptosis regulator Bcl-2 (Homo sapiens) (UniProt P10415)
The assay can be described thus: LTEA_HepaRG_BCL2: Life Technologies and Expression Analysis (LTEA) Assay for Bcl-2 gene using HepaRG (AID 2283475). Summed up:
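Plated human HepaRG cells are exposed to test chemicals for 48 h across eight concentrations from 100 uM downward in half-log steps (0.5% DMSO). BCL2 expression is then measured by qRT-PCR with housekeeping normalisation and fitted bidirectionally against vehicle.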

Read-out in the next assay: Caspase-3 (Homo sapiens) (UniProt P42574)
The assay can be described thus: LTEA_HepaRG_CASP3: Life Technologies and Expression Analysis (LTEA) Assay for cysteine-aspartic acid protease (CASP3) using HepaRG (AID 2283477). Summed up:
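HepaRG, 48 h exposure, 8 conc. (top 100 uM, half-log steps, duplicate), 0.5% DMSO vehicle; qRT-PCR of CASP3 transcript, housekeeping-normalised (ACTB/GAPDH/POLR2A); bidirectional curve fit vs DMSO baseline.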

Read-out in assay [11]: Cytochrome P450 (CYP24A1), CYP24A1 (gene 1591)
The assay can be described thus: LTEA_HepaRG_CYP24A1: Life Technologies and Expression Analysis (LTEA) Assay for Cytochrome P450 (CYP24A1) using HepaRG (AID 2283478). Summed up: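 qRT-PCR read-out: CYP24A1 transcript levels normalized to three housekeeping genes, bidirectional curve fits against 0.5% DMSO baseline. Human HepaRG cells treated 48 h with chemicals at eight concentrations from 100 uM in half-log steps.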

Read-out in assay [12]: Cytochrome P450 (CYP1A2), CYP1A2 (gene 1544)
Kind of assay: LTEA_HepaRG_CYP1A2: Life Technologies and Expression Analysis (LTEA) Assay for Cytochrome P450 (CYP1A2) using HepaRG (AID 2283479). Summed up: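 HepaRG, 48 h exposure, top 100 uM, half-log 8-pt, 0.5% DMSO vehicle, duplicates. Readout: TaqMan qRT-PCR of CYP1A2 mRNA, housekeeping-normalized (ACTB/GAPDH/POLR2A). Gain/loss fit relative to DMSO baseline.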

Read-out in assay [13]: Cytochrome P450 (CYP2B6), CYP2B6 (gene 1555)
The assay can be described thus: LTEA_HepaRG_CYP2B6: Life Technologies and Expression Analysis (LTEA) Assay for Cytochrome P450 (CYP2B6) using HepaRG (AID 2283481). Summed up: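 Read-out is CYP2B6 mRNA by TaqMan qRT-PCR, normalized to three housekeeping genes and fitted bidirectionally against 0.5% DMSO baseline. Human HepaRG cells received test chemicals for 48 h, top concentration 100 uM, half-log dilutions.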

Read-out in assay [14]: Cytochrome P450 2C19 (Homo sapiens) (UniProt P33261)
The assay can be described thus: LTEA_HepaRG_CYP2C19: Life Technologies and Expression Analysis (LTEA) Assay for CYP2C19 using HepaRG (AID 2283482). The procedure, abridged:
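HepaRG, 48 h chemical exposure, 8-pt half-log series from 100 uM in 0.5% DMSO, duplicates. Readout: CYP2C19 mRNA by TaqMan qRT-PCR, housekeeping-normalized. Bidirectional fit vs DMSO baseline; phenobarbital 1mM as induction control.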

Read-out in another assay: CYP2C8 (gene 1558)
The assay can be described thus: LTEA_HepaRG_CYP2C8: Life Technologies and Expression Analysis (LTEA) Assay for CYP2C8 using HepaRG (AID 2283483). Summed up:
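CYP2C8 expression measured by TaqMan qRT-PCR and normalized to three housekeeping genes. HepaRG cultures were treated for 48 h with an eight-point half-log series topping at 100 uM, vehicle 0.5% DMSO, duplicates; fitted both directions against DMSO.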

Read-out in assay [15]: cysteine-aspartic acid protease (CASP8), CASP8 (gene 841)
Kind of assay: LTEA_HepaRG_CASP8: Life Technologies and Expression Analysis (LTEA) Assay for cysteine-aspartic acid protease (CASP8) using HepaRG (AID 2283480). Summed up: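 CASP8 transcript measured by TaqMan qRT-PCR with ACTB/GAPDH/POLR2A normalization, after 48 h chemical exposure of HepaRG cells in serum-free induction medium. Eight concentrations, top 100 uM, half-log steps, 0.5% DMSO vehicle; fits in both directions versus DMSO.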

Activity calls are given as the source filed them. How the source made its calls: active means hit-call score of the fitted dose curve at least 0.9, where 1 is the maximum; inactive means score below 0.9.

By AC50 is commonly meant the midpoint of the concentration-response curve, whichever way the signal moves.

Cytochrome P450 2C19 (Homo sapiens), sequence (P33261 whole entry, looked up): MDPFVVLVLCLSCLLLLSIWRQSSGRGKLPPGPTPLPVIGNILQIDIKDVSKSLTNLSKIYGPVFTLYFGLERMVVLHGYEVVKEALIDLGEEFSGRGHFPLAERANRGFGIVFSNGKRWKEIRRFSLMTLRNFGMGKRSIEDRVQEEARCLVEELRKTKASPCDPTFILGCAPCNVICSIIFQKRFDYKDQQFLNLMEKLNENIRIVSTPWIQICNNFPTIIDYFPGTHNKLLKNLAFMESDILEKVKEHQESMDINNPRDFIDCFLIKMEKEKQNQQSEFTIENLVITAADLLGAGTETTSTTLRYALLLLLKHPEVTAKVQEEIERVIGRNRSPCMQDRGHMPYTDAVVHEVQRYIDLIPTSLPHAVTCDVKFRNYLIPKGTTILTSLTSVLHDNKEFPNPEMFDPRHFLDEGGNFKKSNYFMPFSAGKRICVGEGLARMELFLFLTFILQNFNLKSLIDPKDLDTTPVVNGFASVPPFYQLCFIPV
Broad substrate specificity ATP-binding cassette transporter ABCG2 (Homo sapiens), sequence (Q9UNQ0 whole entry, looked up): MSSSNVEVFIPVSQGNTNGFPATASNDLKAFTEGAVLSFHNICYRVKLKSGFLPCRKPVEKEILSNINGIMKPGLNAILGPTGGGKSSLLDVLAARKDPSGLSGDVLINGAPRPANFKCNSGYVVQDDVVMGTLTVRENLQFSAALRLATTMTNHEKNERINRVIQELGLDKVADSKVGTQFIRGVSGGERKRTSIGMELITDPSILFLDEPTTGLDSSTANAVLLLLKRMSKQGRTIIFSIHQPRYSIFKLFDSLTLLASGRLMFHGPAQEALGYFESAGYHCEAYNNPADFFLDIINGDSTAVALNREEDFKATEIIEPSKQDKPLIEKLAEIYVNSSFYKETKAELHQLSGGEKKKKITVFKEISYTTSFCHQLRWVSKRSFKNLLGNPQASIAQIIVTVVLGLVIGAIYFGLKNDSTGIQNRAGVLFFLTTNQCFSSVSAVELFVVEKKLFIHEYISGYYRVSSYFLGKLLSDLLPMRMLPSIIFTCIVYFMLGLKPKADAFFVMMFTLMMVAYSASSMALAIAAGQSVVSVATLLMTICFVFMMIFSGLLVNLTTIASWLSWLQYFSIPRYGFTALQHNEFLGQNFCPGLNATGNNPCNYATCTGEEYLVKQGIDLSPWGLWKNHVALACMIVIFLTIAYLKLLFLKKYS
Apoptosis regulator Bcl-2 (Homo sapiens), sequence (P10415 whole entry, looked up): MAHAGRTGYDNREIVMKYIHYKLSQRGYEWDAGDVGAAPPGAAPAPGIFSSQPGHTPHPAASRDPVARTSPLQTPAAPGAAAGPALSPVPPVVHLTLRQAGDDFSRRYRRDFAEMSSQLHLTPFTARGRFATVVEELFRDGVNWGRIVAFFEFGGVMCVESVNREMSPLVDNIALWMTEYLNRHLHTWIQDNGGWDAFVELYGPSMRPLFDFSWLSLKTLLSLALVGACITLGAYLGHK
Caspase-3 (Homo sapiens), sequence (P42574 whole entry, looked up): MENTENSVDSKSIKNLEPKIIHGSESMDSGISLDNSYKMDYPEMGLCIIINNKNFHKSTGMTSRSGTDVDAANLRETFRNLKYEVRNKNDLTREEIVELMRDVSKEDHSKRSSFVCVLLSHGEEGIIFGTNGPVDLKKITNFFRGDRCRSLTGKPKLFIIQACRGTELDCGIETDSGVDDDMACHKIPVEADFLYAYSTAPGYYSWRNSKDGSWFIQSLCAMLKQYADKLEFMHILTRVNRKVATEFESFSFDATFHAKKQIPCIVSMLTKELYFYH

`CC1(C)C(C=C(Cl)Cl)C1C(=O)OCc1cccc(Oc2ccccc2)c1` (configuration not stated): the compound was called inactive in [1], in [2], in assay [3], in assay [4], in assay [5] and in [6]. In addition, the call (in assay [7]; in assay [8]; in the assay with BCL2L11 (gene 10018); in assay [9]; in assay [10]; with Caspase-3 (Homo sapiens)) was inactive. Moreover, the call (in assay [11]; in assay [14]; with CYP2C8 (gene 1558)) was inactive. Besides, the AC50 in assay [12] is 11 µM (active); in assay [13], 12 µM (active).
`CCOC(=O)c1ccc(O)cc1`: the compound was called inactive in [1], in assay [2], in assay [3], in assay [4], in assay [5] and in assay [6]. Also, the result (in assay [7]; in assay [8]; in the assay with BCL2L11 (gene 10018); in [9]; in [10]; with Caspase-3 (Homo sapiens)) was inactive. The compound was called inactive (in assay [11]; in assay [12]; in assay [15]; in assay [13]; with CYP2C8 (gene 1558)).
Take `C#CCOC(=O)[C@@H](C)Oc1ccc(Oc2ncc(Cl)cc2F)cc1`: the compound was called inactive in [1], in assay [2], in assay [3], in [4], in assay [5] and in assay [6]. The compound was called inactive (in assay [7]; in assay [8]; with BCL2L11 (gene 10018); in [9]; in [10]; with Caspase-3 (Homo sapiens)). In addition, the compound was classed as inactive (in [11]; in assay [12]; in [13]; in assay [14]; with CYP2C8 (gene 1558)).
As for `S=C([S-])NCCNC(=S)[S-].[Mn+2]`, the compound was classed as inactive (in assay [1]; in [4]; in assay [5]; in [6]; with BCL2L11 (gene 10018); in assay [10]). Further, the call in assay [11] was inactive. The AC50 in assay [2] was 0.871 µM (active); in assay [3], 2.64 µM (active); in assay [7], 0.628 µM (active); in assay [8], 3.16 µM (active); in [9], 3.64 µM (active); with Caspase-3 (Homo sapiens), 0.594 µM (active). Moreover, the AC50 in [12] is 0.654 µM (active); in assay [13], 2.35 µM (active); in [14] it was 4.61 µM (active); with CYP2C8 (gene 1558), 2.31 µM (active).
In the case of `C[C@]12C[C@H](O)[C@H]3[C@@H](CCC4=CC(=O)CC[C@@]43C)[C@@H]1CC[C@@H]2C(=O)CO`, the AC50 (in [1]; in [13]; with CYP2C8 (gene 1558)) was 50 µM (active) throughout. The outcome in assay [2], in assay [3], in assay [4], in assay [5], in assay [6] and in assay [7] was inactive. The result (in assay [8]; in the assay with BCL2L11 (gene 10018); in [9]; in assay [10]; in the assay with Caspase-3 (Homo sapiens); in assay [11]) was inactive.
`CCOC(=O)COc1cc(-n2ncc(C(F)(F)F)c(C)c2=O)c(F)cc1Cl`: the compound was called inactive in assay [1], in assay [2], in assay [3], in [4], in assay [5] and in assay [6]. Moreover, the compound was called inactive (in [7]; in assay [8]; with BCL2L11 (gene 10018); in [9]; in assay [10]; with Caspase-3 (Homo sapiens)). Besides, the call (in assay [11]; in assay [12]; in [14]; in the assay with CYP2C8 (gene 1558)) was inactive. In addition, in assay [13], the AC50 is 50 µM (active).
With `CCN(CC)C(=O)c1cccc(C)c1`, the outcome in assay [1], in assay [2], in [3], in assay [4], in [5] and in [6] was inactive. For the same compound, the result (in assay [7]; in assay [8]; with BCL2L11 (gene 10018); in assay [9]; in assay [10]; in the assay with Caspase-3 (Homo sapiens)) was inactive. Besides, the call in assay [11] and in assay [12] was inactive. The AC50 in assay [13] is 3.4 µM (active); in assay [14] it was 12.9 µM (active); with CYP2C8 (gene 1558), 9.19 µM (active).

For the origin of these results see PubChem BioAssay (EPA / NIEHS).
